# ± gives the standard deviation of the averaged measurements.
# Test system: lanierone-responsive B-neuron OSN class (ItypOR36)
# Assay: net action potential response of lanierone B-neuron (blank-subtracted) (spikes/s (Hz)); higher = stronger excitation
# Details: 10 µg on filter paper, neuron: B neuron (small spike amplitude)
# Procedure: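 Single sensillum recordings from antennal olfactory sensilla of live adult Ips typographus. Each compound was 10 µg in paraffin oil, delivered as a 0.5 s puff. Net response = spikes in the first 0.5 s of response minus the 0.5 s pre-stimulus count, doubled to give Hz, with blank response subtracted. Values are for the small-spike lanierone-responsive B-neuron (putatively expressing ItypOR36), recorded in sensilla co-housing the A-neuron class; N = 1-4, averaged.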
# [1] = co-localized A-neuron class: (4S)-cis-verbenol
# [2] = co-localized A-neuron class: (5S,7S)-trans-conophthorin
# [3] = co-localized A-neuron class: (+)-isopinocamphone
# [4] = co-localized A-neuron class: (+)-trans-4-thujanol
# [5] = co-localized A-neuron class: ipsdienol
# [6] = co-localized A-neuron class: myrcene
# [7] = co-localized A-neuron class: p-cymene
Structure (SMILES),net action potential response [1],net action potential response [2],net action potential response [3],net action potential response [4],net action potential response [5],net action potential response [6],net action potential response [7]
CCc1ccc(O)c(OC)c1 [4-Ethylguaiacol],1.33 ± 3.1,0.667 ± 2.3,5.33 ± 1.1,4 ± 5.4,-2 ± 5.3,-8,0.667 ± 3.1
CCC1CCC2(CCCO2)O1 (racemic) [(±)-Chalcogran],-1.33 ± 5.8,-4 ± 5.3,-1.33 ± 2.3,-1.5 ± 3.4,-0.667 ± 1.1,-8,-2.67 ± 2.3
CC/C=C\CCO,2.67 ± 6.4,-4 ± 6,-4 ± 2,-4.5 ± 3.4,-5.33 ± 5.8,-6,0
CC1=CC(=O)[C@@H]2C[C@H]1C2(C)C [(-)-Verbenone],1.33 ± 6.4,-0.667 ± 1.1,-4.67 ± 6.1,4 ± 6.7,2 ± 4,6,2 ± 2
CC1=C[C@@H](O)[C@H]2C[C@@H]1C2(C)C [(-)-trans-Verbenol],-1.33 ± 9,-3.5 ± 6,1.33 ± 2.3,-2 ± 2.8,2 ± 4,-4,-2 ± 9.2
C=C(C)C1CC=C(C)C(=O)C1 (racemic) [(±)-Carvone],-1.33 ± 5,1.5 ± 2.5,2.67 ± 2.3,1 ± 2.6,-4.67 ± 2.3,6,0 ± 5.3

# From the supplement of paper PMC11577813, “Eurasian spruce bark beetle detects lanierone using a highly expressed specialist odorant receptor, present in several functional sensillum types” (BMC Biology, 2024)
